Compound activity as filed in PubChem.
GPR151 ag: activators of human GPR151 | Q8TDV0 | hit rate 1% among 650,000 | PathHunter beta-arrestin GPR151 cells, luminescence | AID 1508602 | activation, % at 11.2 µM; in the data active means activation above about 4.9%
FBW7 activator: activators of human E3 ligase FBW7; hit rate 0.13% among 650,000; normalized activity (activation), % at 26.1 µM; AlphaScreen FBW7–phospho-cyclin E peptide binding, activator screen; Q969H0; AID 1259310; in the data active means normalized activity above about 1.9%;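 further: purified mutant Fbw7 with reduced substrate affinity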
TEAD-YAP block: TEAD-YAP interaction inhibition; HEK-TIYL cells, TEAD-Gal4/YAP UAS-luciferase luminescence; inhibition, % at 9.12 µM; hit rate 1.4% among 640,000; AID 1259422; in the data active means inhibition above about 32%
MITF primary: inhibitors of human MITF; O75030; AlphaScreen MITF homodimerization, bead proximity signal; inhibition, % at 2.6 µM; hit rate 0.91% among 650,000; in the data active means inhibition above about 50%
GPR151 conf act: confirmation of human GPR151 activators | shares compounds with GPR151 ag | GPR151 PathHunter beta-arrestin cells, luminescence, 90 min; % of EA-reagent control over plate median | activation, % at 11.2 µM | 6,700 tested, under 10 active | AID 1508609;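 active means mean percent activation across replicates above the confirmation screen cutoff of 4.91%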
GPR119 ag: GPR119 activation, counter-screen for GPR151 activators; GPR119 PathHunter beta-arrestin cells, luminescence, 90 min; 0 = compound-well median, 100 = enzyme-acceptor control; activation, % at 11.2 µM; shares compounds with GPR151 ag; AID 1508611; hit rate 0.3% among 6,700;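 active means mean percent activation in the counterscreen above 29.09%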;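 further: counterscreen on off-target GPR119 to flag nonselective hits from the GPR151 activator screen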
Target sequence (Q8TDV5 whole entry, looked up): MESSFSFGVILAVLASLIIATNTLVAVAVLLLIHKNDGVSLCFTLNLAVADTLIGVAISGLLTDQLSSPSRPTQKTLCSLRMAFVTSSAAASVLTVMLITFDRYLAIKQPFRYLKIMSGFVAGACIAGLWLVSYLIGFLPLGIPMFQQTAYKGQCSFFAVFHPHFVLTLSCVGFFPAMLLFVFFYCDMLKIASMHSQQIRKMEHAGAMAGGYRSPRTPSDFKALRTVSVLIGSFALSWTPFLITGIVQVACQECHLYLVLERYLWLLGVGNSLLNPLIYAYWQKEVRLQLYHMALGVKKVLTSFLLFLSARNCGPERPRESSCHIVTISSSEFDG
A number is an active result; . = inactive; / = no result shown. Most compounds without a hit are left out; they make up all but 3.4% or so of the library.

SMILES	GPR151 ag	FBW7 activator	TEAD-YAP block	MITF primary	GPR151 conf act	GPR119 ag
CN(C)/N=C/c1cn(-c2ccccc2)nc1-c1cccs1	.	.	.	.	/	/
c1ccc(-n2nnnc2CSc2nc3ccccc3o2)cc1	6.6	.	.	.	.	.
COc1ccc(CC(=O)NCc2ccc(C)cc2)cc1	.	.	.	.	/	/
COC(=O)c1c(N)sc(C)c1-c1cccc(Cl)c1	6.0	.	.	.	.	.
Cc1c(Cl)cccc1NC(=O)CSCC(=O)Nc1ccc(Br)cc1	6.4	.	.	.	.	.
COc1cc(Nc2ccnc(N3CCc4ccccc4C3)n2)cc(OC)c1OC	6.8	.	.	.	.	.
CCN(CC)c1ccc(/C=N/Nc2nn[nH]n2)c(O)c1	.	.	.	.	/	/
C/C(=N/O)c1ccc(NC2=C(N3CCCC3)C(=O)c3ccccc3C2=O)cc1	5.9	.	.	.	.	.
COc1ccc(NC(=S)NC(=O)c2ccc3c(c2)OCO3)c([N+](=O)[O-])c1	7.0	.	.	.	.	.
O=c1c(S(=O)(=O)c2ccc(F)cc2)c[nH]c2ccc(Cl)cc12	.	.	.	.	/	/
Cc1cc(NCc2cccc(C(F)(F)F)c2)nc(-c2csc3ccccc23)n1	.	.	.	.	/	/
Cc1c(Cl)cccc1NC1=NCC(=O)N1Cc1cccs1	.	.	.	.	/	/
Cc1ccc(OCC(=O)Nc2ccc(Br)cn2)c(C)c1	8.3	.	.	.	.	.
CCc1ccc(OCCN2CCNCC2)cc1	.	.	.	.	/	/
Cn1ncc(Cl)c1C(=O)Nc1ccc(Cl)c(Cl)c1	.	.	.	.	/	/
Cc1cccc(-n2c(CNC(=O)c3ccco3)nnc2SCC(=O)Nc2ccc(F)cc2)c1	.	.	.	.	/	/
COc1cccc(/C=N/NC(=O)c2nnn(-c3nonc3N)c2CN(C)C)c1	.	.	.	.	/	/
O=C1C2CCCCC2C(=O)N1c1ncn[nH]1 (stereo unspecified)	.	.	.	.	/	/
Cc1ccn(CCC(=O)NCC2Cc3cc(-c4cnccn4)cc(Cl)c3O2)n1 (stereo unspecified)	11.7	.	.	.	.	.
COc1ccc(NC(=O)CCCc2nc(-c3ccc(Cl)cc3)no2)cc1	.	.	.	.	/	/
O=P(O)(CN1CCOCC1)CN1CCOCC1	.	.	.	.	/	/
CCOc1ccccc1/C=C1\N=C(c2cccc(C)c2)OC1=O	9.7	.	.	.	.	.
O=C(Cc1csc(-n2cccc2)n1)N1CCN(c2ccccn2)CC1	5.5	.	.	.	.	.
CCN(CC)S(=O)(=O)c1ccc(OC)c(NS(=O)(=O)c2cccc([N+](=O)[O-])c2)c1	6.2	.	.	.	.	.
CSc1ncc(C(=O)NCc2ccc3c(c2)OCO3)c(C)n1	.	.	.	.	/	/
SMILES	GPR151 ag	FBW7 activator	TEAD-YAP block	MITF primary	GPR151 conf act	GPR119 ag
COC(=O)c1ccc(C2C3=C(CC(c4ccc(C)cc4)CC3=O)Nc3ccccc3N2C(C)=O)cc1 (stereo unspecified)	6.6	.	.	.	.	.
CCC(Sc1nc2cc3c(cc2c(=O)n1CCCCCC(=O)NCc1ccc2c(c1)OCO2)OCO3)C(=O)NCc1ccco1 (stereo unspecified)	.	.	.	.	/	/
O=C1N(C2CCCC2)C[C@@H]2C[C@@H](c3cccn3-c3nccs3)N3CCC[C@@]123	6.4	.	.	.	.	.
CC(=O)NC(=S)Nc1ccc(NC(=O)Cc2ccccc2)cc1	.	.	.	.	/	/
COc1cccc(Nc2cc(N3CCN(c4cccc(C(F)(F)F)c4)CC3)c3noc4c3c2C(=O)c2ccccc2-4)c1	.	.	.	.	/	/
Clc1ncnc2c1oc1ccccc12	9.1	.	.	.	.	.
Cc1ccc(CN2C(=O)CCC2C(=O)NCCCN2CCC(Cc3ccccc3)CC2)cc1 (stereo unspecified)	.	.	.	.	/	/
O=S(=O)(c1ccc(Nc2nc3ccccc3n3nnnc23)cc1)N1CCOCC1	5.1	.	.	.	.	.
CC(=O)c1ccccc1-c1ccc2c(c1)CC(CNC(=O)CC1CC1)O2 (stereo unspecified)	.	.	.	.	/	/
N#CC1=C(N)N(c2cccc(C(F)(F)F)c2)C2=C(C(=O)CCC2)C1c1ccc2c(c1)OCO2 (stereo unspecified)	5.0	.	.	.	.	.
CC(C)C[C@H]1C(=O)N2CCN(Cc3cnn(-c4ccccc4Cl)c3)C[C@@H]2C(=O)N1C	5.8	.	.	.	.	.
